Bioassay records from PubChem.
PLK1 PBD inh: PLK1 (human) polo-box domain binding inhibition | 360,000 compounds, 2.8% hits | P53350 | Plk1 PBD binding of FITC phosphopeptide, fluorescence polarization | Potency, µM, actives largely listed as inhibitors | AID 720504; note: series mostly up to about 57 µM; nearly all actives have a fitted effect of over 65% in size
DT40 TDP1 no CPT: qHTS for Inhibitors of human tyrosyl-DNA phosphodiesterase 1 (TDP1): qHTS in cells in absence of CPT; DT40 Tdp1-/- hTDP1 cells, no CPT, ATP luminescence, 48 h; Potency, µM (series often up to 46.2 µM), most hits filed as inhibitors; 420,000 compounds, 15% hits; note: nearly all actives have a fitted effect of over 55% in size
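Cells were dispensed at 400 per well, compounds added by pin tool, plates incubated ≥48 hr at 37 °C, then CellTiter-Glo added for 30 min at room temperature before luminescence reading. Line: DT40 Tdp1-/- complemented with hTDP1; camptothecin omitted.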
VDR inh: inhibitors of human vitamin D receptor | P11473 | VDR-SRC2-3 peptide fluorescence polarization, 2 h | Potency, µM, usual class: inhibitors | 400,000 compounds, 0.93% hits
Target sequence (P11473 whole entry, looked up): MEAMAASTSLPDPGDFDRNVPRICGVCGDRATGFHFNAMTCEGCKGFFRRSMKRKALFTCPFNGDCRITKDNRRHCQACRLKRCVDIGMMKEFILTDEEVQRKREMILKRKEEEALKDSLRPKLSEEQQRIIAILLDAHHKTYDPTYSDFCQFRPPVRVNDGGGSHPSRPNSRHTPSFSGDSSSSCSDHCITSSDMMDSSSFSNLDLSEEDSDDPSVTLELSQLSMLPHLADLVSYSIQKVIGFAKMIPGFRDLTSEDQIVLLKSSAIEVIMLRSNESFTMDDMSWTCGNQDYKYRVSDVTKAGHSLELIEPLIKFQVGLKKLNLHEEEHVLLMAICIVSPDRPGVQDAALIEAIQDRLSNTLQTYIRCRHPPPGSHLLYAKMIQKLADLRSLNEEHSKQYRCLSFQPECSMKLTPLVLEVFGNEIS
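Compounds are added to VDR with labelled SRC2-3 coactivator peptide and held 2 h at room temperature. Inhibition of the VDR–peptide interaction is then read as a change in fluorescence polarization.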
TDP1 cell CPT: DT40-hTDP1 cell growth loss with CPT; 420,000 compounds, 12% hits; chicken DT40 Tdp1-/-;hTDP1 cells + 20 nM CPT, ATP luminescence, 48 h; AID 686979; Potency, µM (series often up to 46.2 µM), usual class: inhibitors; note: nearly all actives have a fitted effect of over 55% in size
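Chicken DT40 Tdp1-/- cells complemented with human TDP1, 400 cells/well, exposed to compounds plus 20 nM camptothecin for at least 48 h at 37 C; viability read as ATP content by CellTiter-Glo luminescence.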
GCN5L2 inh: GCN5L2 (KAT2A) acetyltransferase inhibition; Q92830; GCN5L2 HAT assay, ThioGlo1 CoA-SH fluorescence; Potency, µM (doses to about 58.9 µM), most hits filed as inhibitors; 390,000 compounds, 0.21% hits
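ThioGlo1-coupled HAT assay: 20nM GCN5L2, 70uM acetyl-CoA, 75uM H3(1-25) peptide, pH 7.5. Fluorescence read at 340/540nm at start and after 20 min at room temperature.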
TDP1 inh: blocks human tyrosyl-DNA phosphodiesterase 1; Q9NUW8; recombinant TDP1, AlphaScreen DNA substrate cleavage; Potency, µM (series often up to 130 µM), hits mostly inhibitors; 350,000 compounds, 0.28% hits; AID 485290; note: nearly all actives have a fitted effect of over 40% in size
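AlphaScreen read-out: signal falls as enzyme removes the 3' tyrosine-FITC from a 5'-biotinylated DNA oligo (15 nM, 5 min, RT). Enzyme was E. coli-made recombinant Tdp1 at 1 nM, exposed to compound for 15 min beforehand; beads 10 ug/ml, 10 min.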
A number is an active result; . = inactive; ? = inconclusive; / = not tested or not shown; ! = a repeat was not active; [ ] = remark or other dose. An excerpt weighted towards active compounds, which were near 18% of everything screened. Calls come from the whole dose curve; as a rule, active = well fitted curve in the direction sought with a large enough effect; inconclusive = small, poorly fitted or top-dose-only effect, or another doubt; inactive = no such curve, though single readings can be large; an effect the other way counts as inactive or inconclusive.

SMILES | PLK1 PBD inh | DT40 TDP1 no CPT | VDR inh | TDP1 cell CPT | GCN5L2 inh | TDP1 inh
N#Cc1ccccc1S(=O)(=O)N1CCN(C(=O)[C@@H]2CCCN2C(=O)c2cccs2)CC1 | . | . | . | . | . | .
CN(C)c1ccc(-c2ccc(CCO)cc2)cc1 | / | . | / | . | / | /
OCC1OC(n2ccc3c(NO)ncnc32)C(O)C1O (centres undefined) | . | 0.15µM | . | 0.15µM | / | /
Cc1ccc(-c2ccc(C(=O)Nc3cccc(F)c3)o2)c2ccccc12 | . | 20.6µM | . | ? | . | .
Cc1cc(NC(=O)/C=C/C(=O)N(CC(=O)NC2CCCC2)c2cccc3ccccc23)no1 | . | . | . | . | . | .
Cc1nc2ccc(NS(=O)(=O)c3ccc(F)c(F)c3)cc2s1 | . | ? | . | 18µM | . | .
Cc1ccc(Cl)cc1N1CCN(C2(c3ccccc3)C(=O)c3ccccc3C2=O)CC1 | / | ? | . | ? | . | .
CC(C)C[C@H](NC(=O)[C@H](Cc1cnc[nH]1)NC(=O)[C@@H](N)Cc1cnc[nH]1)C(=O)NCC(=O)NCC(=O)N[C@@H](C)C(=O)N[C@@H](CCCCN)C(=O)N[C@@H](CCC(N)=O)C(=O)N[C@@H](C)C(=O)NCC(=O)N[C@@H](CC(=O)O)C(=O)N[C@H](C(=O)O)C(C)C | / | / | . | / | . | .
CCOC(=O)C(C)Oc1ccc2c(C)cc(=O)oc2c1C(C)=O (centres undefined) | . | . | . | . | . | .
C=CCn1ccc(O)c(Cc2ccc(Cl)cc2)c1=O | . | . | . | . | . | /
Cc1ccc2cc(CN(C(=O)c3ccco3)c3ccccc3C)c(=O)[nH]c2c1 | . | 21µM | . | ? | . | .
O=C(NCc1ccc2c(c1)OCO2)C1CCCCC1 | ? | . | ? | . | . | .
COc1ccc(O)c(/C=N/NC(=O)c2ccc(N3CCCC3=O)cc2)c1 | . | 23µM | . | 13µM | . | .
Cc1ccc(-n2c(NN)nc3ccccc3c2=O)c(C)c1 | . | ? | . | ? | . | .
Cc1[nH]c2ccccc2c1C(=O)CN1CCN(C/C=C/c2ccccc2)CC1 | . | 18µM | . | ? | . | .
O=C(NCc1ccccc1)C(c1ccccc1)n1c(C2CC2)nc2ccccc21 (centres undefined) | . | ? | / | ? | / | /
Cc1ccc(C(c2c(O)nc3n(c2=O)CCS3)c2c(O)nc3n(c2=O)CCS3)cc1 | 17µM | . | 50µM | . | . | .
Cc1cc(OCC(=O)Nc2ccc(CN3CCOCC3)cc2)c2c(C)cc(=O)oc2c1 | . | 11.6µM | . | 18.4µM | . | .
CC(C)c1nn2c(=O)cc(COC(=O)c3cccc(NC(=O)c4cccs4)c3)nc2s1 | / | . | . | . | . | .
CC1CCCC(NC(=O)COC(=O)/C=C/c2ccc(S(=O)(=O)N3CCOCC3)cc2)C1C (centres undefined) | . | . | . | . | . | .
O=C(NC1CCCC1)C(c1ccc(F)cc1)N1CCC(O)(c2ccc(Cl)cc2)CC1 (centres undefined) | . | ? | / | ? | / | /
O=C(NCC(c1cccnc1)N1CCc2ccccc2C1)C(=O)Nc1ccc(Cl)cc1 (centres undefined) | / | 8.2µM | . | 12µM | . | .
CC(C)C1C(=O)N(Cc2cn(Cc3ccco3)nn2)CCS(=O)(=O)N1Cc1ccc(-c2ccc(Cl)cc2)cc1 (centres undefined) | . | 6.51µM | / | 9.2µM | / | /
Cc1ccc(C)c(N2CCN(C(=O)CN(C)S(=O)(=O)c3ccc4c(c3)CCC(=O)N4)CC2)c1 | . | 16µM | ? | ? | . | .
NC(COCc1ccccc1)c1csc(Nc2ccc(C(=O)NCCO)cc2)n1 (centres undefined) | . | ? | / | ? | / | /
SMILES | PLK1 PBD inh | DT40 TDP1 no CPT | VDR inh | TDP1 cell CPT | GCN5L2 inh | TDP1 inh
Cc1ccccc1CNC(=O)C(=O)NCC1CCCN1S(=O)(=O)c1ccccc1 (centres undefined) | . | ? | . | ? | . | /
Cc1ccc(C)c(NC(=O)C2CCN(S(=O)(=O)c3c(C)noc3/C=C/c3cccs3)CC2)c1 | / | ? | . | ? | . | .
Cn1c(=O)c2c(ncn2CC(=O)N2CCCc3ccccc32)n(C)c1=O | . | . | . | . | . | .
CCCCNC(=O)O[C@H]1C[C@@H]2CCN3C(=O)CCC[C@H]([C@H]1CC)[C@H]23 | . | . | . | . | . | /
COc1ccc2c(CCNC(=O)/C=C/c3ccc(OC)c(OC)c3)c[nH]c2c1 | . | 18µM | . | ? | . | /
COc1ccccc1C1CN(Cc2cccn2-c2ncccn2)Cc2ccccc2O1 (centres undefined) | / | . | / | .[9.04 µM] | / | /
COc1ccccc1C(=O)NCCC(=O)NCC(c1ccco1)N1CCCC1 (centres undefined) | . | . | . | . | . | .
CN(CCOc1ccc(Br)cc1)CC(O)COc1ccc(C#N)cc1 (centres undefined) | . | 4.1µM | . | ? | . | .
CCc1cccc(CC)c1NC(=O)c1c(C)oc2ccc(O)c(CN3CCCC3)c12 | / | ? | . | ? | . | .
Cc1ccc(S(=O)(=O)/C=C/C#N)cc1 | / | 0.65µM | 11µM | 1.3µM | 22µM! | .
COc1cccc(C2=CC(c3ccccc3F)n3ncc(C(=O)Nc4ccc(C)cc4)c3N2)c1 (centres undefined) | / | 16µM | . | ? | . | .
O=C(CCS(=O)(=O)Cc1ccccc1)Nc1nc2c(s1)CCCC2 | . | 26µM | . | ? | . | .
Cc1cccnc1C(NC(=O)C1CCN(Cc2ccc3ccccc3n2)CC1)c1ccc(Cl)cc1 (centres undefined) | . | 16µM | / | ? | / | /
CCCCNC(=O)CCC(=O)NNc1nc2ccccc2c2nc(-c3ccccc3)nn12 | . | 23µM | . | ? | . | .
COc1ccc(CN(CC(=O)NCc2ccc(F)cc2)C(=O)CCC(=O)Nc2ccccn2)cc1 | . | ? | . | . | . | .
Cc1nn(Cc2ccccc2)c(Cl)c1/C=C/C(=O)OCC(=O)N(C)C1CCS(=O)(=O)C1 (centres undefined) | . | . | . | . | . | .
CC(=O)c1cccc(NC(=O)C2=CC(c3ccc4c(c3)OCO4)=NS(=O)(=O)N2C)c1 | . | 16µM | . | ? | . | .
COCCNC(=O)C(OC(=O)c1nsc(Cl)c1Cl)C(C)C (centres undefined) | . | . | . | . | . | .
CCOC(=O)c1sc2nc(C)nc(Nc3ccccc3)c2c1C | . | . | . | . | . | .
CC(C)(C)NNC(=S)Nc1cccc(F)c1 | . | 15µM | . | ? | . | .
CCCNC(=O)c1cc(S(=O)(=O)N2CCc3ccccc32)cn1C | . | 18µM | . | 23µM | . | /
CCn1c2ccccc2c2cc(NC(=O)COc3cc(C)ccc3C)ccc21 | / | 9.2µM | . | ? | . | .[12.3 µM]
CCOc1cc(NC(=O)c2ccccn2)c(OCC)cc1NC(=O)CC(C)C | 21µM | 8.2µM | . | 13µM | . | .
COC(=O)CCCCCCCCC(O)CN(C)C (centres undefined) | 27µM | 16µM | ? | ? | . | .
CC(=O)N1CCCc2cc(S(=O)(=O)N3CCC(N(C)C(C)C)CC3)ccc21 | / | . | . | . | . | .
CCOc1cccc(C(=O)N(Cc2ccc(C(C)C)cc2)C2CCS(=O)(=O)C2)c1 (centres undefined) | / | ? | . | 21µM | . | .
CCC(O)OC(O)CC (centres undefined) | / | / | / | / | / | .
